The whole screen tested about 1,000 compounds, of which about 200 (20%) were called active. Cut-off read from the data, not from the text of the source: active = inhibition above about 55%; inactive = the rest. Only a sample is shown. Entries with a potency or affinity are not part of this list.
Target: Dual specificity protein phosphatase 3 (Homo sapiens) (UniProt P51452)
Test: VHR1 phosphatase inhibitors, biochemical (AID 1878)
Details: recombinant VHR phosphatase, fluorogenic substrate; at 13.3 µM; stronger effect = higher value

Dual specificity protein phosphatase 3 (Homo sapiens), sequence (P51452 whole entry, looked up): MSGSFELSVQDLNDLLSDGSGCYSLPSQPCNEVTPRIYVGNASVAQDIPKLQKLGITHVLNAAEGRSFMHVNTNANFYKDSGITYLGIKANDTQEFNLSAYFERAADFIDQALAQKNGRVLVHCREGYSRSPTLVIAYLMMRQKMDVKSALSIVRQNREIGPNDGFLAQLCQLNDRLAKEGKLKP

| SMILES | inhibition |
| --- | --- |
| CC(C(=O)O)N1C(=O)/C(=C/C=C/c2ccco2)SC1=S (stereo not drawn) | 97.9% (active) |
| Cc1cccc(CC(=O)Nc2cccnc2)c1 | -5.3% (inactive) |
| COc1ccc(NC(=O)CN(CC(=O)Nc2ccc(OC)cc2)C(C)(C)CO)cc1 | 10.8% (inactive) |
| COc1ccc(OCC(O)CN(CC(O)COc2ccc(OC)cc2)c2cccc(O)c2)cc1 (stereo not drawn) | 3.9% (inactive) |
| CCN1CCN(CCCNC(=O)CS(=O)(=O)Cc2nc(-c3ccccc3C)oc2C)CC1 | -9.5% (inactive) |
| Oc1ccc(C23CC4CC(CC(C4)C2)C3)cc1O | 5.9% (inactive) |
| CSc1ncc(C(=O)Nc2ccccc2Cl)c(C)n1 | -1.1% (inactive) |
| CCOC(=O)C1=C(N)n2c(s/c(=C\c3ccncc3)c2=O)=C(C(=O)OCC)C1c1ccncc1 (stereo not drawn) | 39.4% (inactive) |
| Cc1ccc(NC(=O)CCNC(=O)c2ccccc2Cl)nc1 | 1.9% (inactive) |
| COc1ccc(-c2nnc(Nc3nc4c(OC)cccc4s3)o2)cc1 | 95.5% (active) |
| CCC1CCCCN1CCCNC(=O)c1ccc(CS(=O)(=O)c2ccccc2C)o1 (stereo not drawn) | -7.8% (inactive) |
| COC(=O)C1CCN(Cc2c(C(=O)N3C[C@@H](C)O[C@@H](C)C3)nc3ccc(Cl)cn23)CC1 | 19% (inactive) |
| O=C(CCCN1C(=O)C(c2ccccc2)Oc2cccnc21)Nc1ccccc1Cl (stereo not drawn) | 4.6% (inactive) |
| CC1CCCCN1CCCNC(=O)C1CCN(c2nnc(-n3cccc3)s2)CC1 (stereo not drawn) | -30.3% (inactive) |
| NC(=O)c1cc2ccccc2o/c1=N\NC(=O)c1ccccc1O | 98.4% (active) |
| Cc1ccc(N2C(=O)CC(N3CCN(S(=O)(=O)c4ccccc4)CC3)C2=O)c(C)c1 (stereo not drawn) | -2.4% (inactive) |
| COc1ccc(S(=O)(=O)N2CCCOC2CNC(=O)C(=O)NC2CCCC2)cc1 (stereo not drawn) | -10.2% (inactive) |
| COC(=O)c1ccc(COc2ccc(F)cc2)o1 | 27.9% (inactive) |
| CC(=O)c1cccc(OCc2cc(C(=O)N3CC4C[C@@H]5CC3C[C@H](C4)C5)no2)c1 | 21.3% (inactive) |
| CC(=O)c1ccc(NC(=O)c2ccc3nc(-c4ccco4)c(-c4ccco4)nc3c2)cc1 | 92.7% (active) |
| O=C(/C=C/c1c(Cl)nc2ccccn12)N1CCN(c2ccc(F)cc2)CC1 | 26.8% (inactive) |
| Cn1cc(CN2CCCCC2C(=O)Nc2ccc(-n3cccn3)cc2)cn1 (stereo not drawn) | 10.3% (inactive) |
| CC(C)c1ccc(NC(=O)N2CCN(S(=O)(=O)c3ccccc3)CC2)cc1 | 0% (inactive) |
| O=C(CN1CCN(c2ccc(O)cc2)CC1)N1CCc2ccccc21 | -16.5% (inactive) |

| SMILES | inhibition |
| --- | --- |
| CCCCCC#CCC#CCC#CCC#CCCCC(=O)O | 94.6% (active) |
| CCCCn1nc(NC(=O)CC(C)C)c2cc3cc(OC)ccc3nc21 | 2.1% (inactive) |
| COc1ccc(CN(C)C(=O)c2cccc(NS(=O)(=O)c3ccccc3)c2)cc1F | 6% (inactive) |
| Cc1cccc(NC(=O)c2cc3c(=O)n4ccccc4nc3s2)c1 | 93.3% (active) |
| O=C(CCC(=O)c1ccc(F)cc1)NCc1ccccc1C(F)(F)F | 2.4% (inactive) |
| O=C(NCCc1ccc(Cl)cc1)c1ccc2nccnc2c1 | 6.7% (inactive) |
| COc1ccc(CCC(=O)NNC(=O)Nc2ccc(OC)c(OC)c2)cc1 | 1.3% (inactive) |
| O=C(Cn1cncn1)N/N=C/c1ccccc1Cl | -4.5% (inactive) |
| Cc1ccc(NC(=O)CCS(=O)(=O)c2ccc3c(c2)NC(=O)C(C)S3)nc1 (stereo not drawn) | -1.8% (inactive) |
| Cc1c(Cl)cccc1NC(=O)c1cccc(OC(F)F)c1 | 29.2% (inactive) |
| COc1ccccc1CNC(=O)C1Cc2cc(S(=O)(=O)N3CCCCC3)ccc2N1C(C)=O (stereo not drawn) | 28.1% (inactive) |
| CC1(C)CC(NC(=S)Nc2ccc(S(N)(=O)=O)cc2)CC(C)(C)N1 | 58.2% (active) |
| O=C(Nc1ccc(Br)cc1F)c1ccc2nsnc2c1 | 0.8% (inactive) |
| COc1ccc(-c2nn(CCC#N)cc2C(=O)Nc2ccccc2Cl)cc1 | 2.2% (inactive) |
| COc1ccc(CNCC(O)(c2ccccc2)c2ccc(F)cc2)cc1OC (stereo not drawn) | 13% (inactive) |
| Nc1cc(=O)[nH]c(SCC(=O)Nc2ccc(Oc3ccccc3)cc2)n1 | -5% (inactive) |
| Cc1cc(NC(=O)CCSc2ccc(Cl)cc2)no1 | 2.1% (inactive) |
| O=C(COC(=O)CNC(=O)c1ccc(Cl)cc1Cl)Nc1ccc(N2CCOCC2)cc1 | 1.8% (inactive) |
| Cn1cnc(S(=O)(=O)N2CCN(c3ccc(F)cc3)CC2)c1 | -8% (inactive) |
| CCCC(CCC)C(=O)NC1CCN(Cc2ccccc2)CC1 | -4.1% (inactive) |
| CCN1CCN(CCCNC(=O)CN2C(=O)c3cccnc3Oc3ccc(Cl)cc32)CC1 | 14% (inactive) |
| Cc1nn(CC(=O)NCCCN2CCCCC2C)c(=O)c2cccn12 (stereo not drawn) | -5.4% (inactive) |
| Cc1cccc(-n2c(N)c(C(=O)N3CCN(C)CC3)sc2=S)c1 | 36.6% (inactive) |
| CCOc1ccc(N(C)C(=O)CCc2nnc3ccc(N4CCOCC4)nn23)cc1 | -3.3% (inactive) |

From PubChem BioAssay AID1878 (Sanford-Burnham Center for Chemical Genomics, 2009)
